Here are results for 18 compounds from PubChem BioAssay (Tox21).

Each structure is given as a SMILES string. Several values for one entry are separate records, joined by “and”; a condition that tells them apart may be missing. Identical values can stand only once. Results filed as inconclusive are left out. Some structures have more than one record in an assay (separate samples or runs), and their calls can disagree. Activity calls are given as the source filed them. The call rests on the fitted dose curve; in most records, active means well fitted curve in the direction sought with a large enough effect in the repeat runs; inconclusive means weak or mixed curves; inactive means no such curve, though single readings can be large; an effect the other way counts as inactive or inconclusive.

Assay [1] is described as follows: Human pregnane X receptor (PXR) small molecule agonists, qHTS cell viability counter screen (AID 1346977). Further: nearly all actives have a fitted effect of over 50% in size. Further: potency means the concentration at half of the fitted maximal effect. Put shortly:
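HepG2 cells stably carrying the PXR-Luc reporter are cultured with 5% charcoal-stripped FBS and treated with compounds for 24hr. CellTiter-Fluor is added at 23hr and fluorescence is read after 1hr.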
For orientation: In qHTS, concentration-response curves come from the screen itself.

Assay [2] can be described thus: Caspase-3/7 induction in HepG2 cells by small molecules, qHTS assay (AID 1346978). Further: nearly all actives have a fitted effect of over 15% in size. The method in brief:
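Caspase-3/7 induction was measured by Caspase-Glo 3/7 luminescence (30 min, room temperature) after a 17 hr compound exposure of wild-type HepG2 cells seeded at 2,000 per well and pre-incubated 5 hr.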

Assay [3] can be described thus: Caspase-3/7 induction in CHO-K1 cells by small molecules, qHTS cell viability counter screen (AID 1346979). Further: nearly all actives have a fitted effect of over 35% in size. Further: potency means the concentration at half of the fitted maximal effect. Put shortly:
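Seeding: 1,500 CHO-K1 cells/well. Rest: 5hr, 37C. Treatment: compounds in DMSO, 16hr. Read: CellTiter-Fluor, 1hr, fluorescence.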

Assay [4] is described as follows: Caspase-3/7 induction in HepG2 cells by small molecules, qHTS cell viability counter screen (AID 1346981). Further: series mostly up to about 92 µM; nearly all actives have a fitted effect of over 30% in size. The method in brief:
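HepG2, WT, 2,000 cells/well; 5 hr pre-incubation 37 C/5% CO2; compound pin-transferred from DMSO; 16 hr exposure; CellTiter-Fluor, 1 hr; fluorescence read.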

The target of assay [5] is Nuclear receptor subfamily 1 group I member 2 (Homo sapiens) (UniProt O75469). Kind of assay: Human pregnane X receptor (PXR) small molecule agonists, qHTS assay (AID 1346982). Further: nearly all actives have a fitted effect of over 35% in size. Further: potency means the concentration at half of the fitted maximal effect. The method in brief:
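Luciferase signal from ONE-Glo (30 min, room temperature) measured activation of hPXR-driven CYP3A4 reporter expression in PXR-Luc HepG2 cells treated with compounds for 24 hr at 37 C.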

For assay [6], the target named is Cytochrome P450 2D6 (Homo sapiens) (UniProt P10635). Kind of assay: Cytochrome P450 Family 2 Subfamily D Member 6 (CYP2D6) small molecule antagonists: luciferase reporter qHTS assay (AID 1671196). Further: nearly all actives have a fitted effect of over 50% in size. Further: potency means the concentration at half of the fitted maximal effect. Put shortly: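 Read-out is luminescence from luciferin formed by CYP2D6 turnover of a proluciferin substrate, recorded as relative luminescence units. Reactions ran 1 h at room temperature after NADPH regeneration solution was added.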
Sequence of Cytochrome P450 2D6 (Homo sapiens) (P10635 whole entry, looked up): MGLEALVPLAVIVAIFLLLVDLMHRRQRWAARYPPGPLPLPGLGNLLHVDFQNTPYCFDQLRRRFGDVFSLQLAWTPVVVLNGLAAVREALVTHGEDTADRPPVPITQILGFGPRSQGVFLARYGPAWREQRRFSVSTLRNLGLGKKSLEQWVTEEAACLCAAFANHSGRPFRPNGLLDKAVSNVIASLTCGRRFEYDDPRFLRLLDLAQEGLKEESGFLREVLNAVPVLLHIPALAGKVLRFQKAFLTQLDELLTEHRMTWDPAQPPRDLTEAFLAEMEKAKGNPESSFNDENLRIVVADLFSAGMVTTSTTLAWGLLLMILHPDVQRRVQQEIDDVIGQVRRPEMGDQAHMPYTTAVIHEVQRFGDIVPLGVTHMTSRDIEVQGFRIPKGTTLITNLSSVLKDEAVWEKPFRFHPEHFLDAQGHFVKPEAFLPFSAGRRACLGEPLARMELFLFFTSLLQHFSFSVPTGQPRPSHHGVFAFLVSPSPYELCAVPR
Background: Reporter assays use an easily measured gene product as a stand-in for the process of interest.

For assay [7], the target named is Cytochrome P450 2C19 (Homo sapiens) (UniProt P33261). Kind of assay: Cytochrome P450 Family 2 Subfamily C Member 19 (CYP2C19) small molecule antagonists: luciferase reporter qHTS assay (AID 1671197). Further: nearly all actives have a fitted effect of over 65% in size. Further: potency means the concentration at half of the fitted maximal effect. The method in brief:
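Enzyme-substrate mix with proluciferin substrate (P450-Glo CYP2C19 system) preincubated with compounds 10 min at room temperature; NADPH regeneration solution added, 37C for 1 h; detection reagent stops reaction, luminescence read after 20 min. Ketoconazole positive control.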

Assay [8] deals with Cytochrome P450 2C9 (Homo sapiens) (UniProt P11712). As to the kind of experiment: Cytochrome P450 Family 2 Subfamily C Member 9 (CYP2C9) small molecule antagonists: luciferase reporter qHTS assay (AID 1671198). Further: nearly all actives have a fitted effect of over 50% in size. Further: potency means the concentration at half of the fitted maximal effect. Put shortly:
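Enzyme-substrate mix preincubated with compound 10 min at room temperature; reaction started with NADPH regeneration solution, 1 h 37C. Luminescent luciferin product read after 20 min detection reagent.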

Assay [9] addresses Cytochrome P450 1A2 (Homo sapiens) (UniProt P05177). As to the kind of experiment: Cytochrome P450 Family 1 Subfamily A Member 2 (CYP1A2) small molecule antagonists: luciferase reporter qHTS assay (AID 1671199). Further: nearly all actives have a fitted effect of over 50% in size. Further: potency means the concentration at half of the fitted maximal effect. The method in brief:
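P450-Glo CYP1A2, 1536-well qHTS: enzyme/proluciferin substrate + cpd (DMSO), 10 min RT; NADPH regen, 1 h RT; detection reagent, 20 min; luminescence, RLU.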

Assay [10] addresses Voltage-gated inwardly rectifying potassium channel KCNH2 (Homo sapiens) (UniProt Q12809). As to the kind of experiment: Human Ether-a-go-go-Related Gene (hERG) channel small molecule antagonists: fluorescence cell-based qHTS assay (AID 1671200). Put shortly: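 First, 1000 cells per well are seeded and cultured overnight at 37 C. Next, FluxOR II dye is loaded for 1 h at room temperature, protected from light. After 10 more minutes, stimulus is added and fluorescence is read.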
Background: The hERG channel carries a current that helps repolarise heart muscle cells.

Assay [11] addresses Cytochrome P450 3A4 (Homo sapiens) (UniProt P08684). Kind of assay: Cytochrome P450 Family 3 Subfamily A Member 4 (CYP3A4) small molecule antagonists: luciferase reporter qHTS assay (AID 1671201). Put shortly:
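Enzyme and proluciferin substrate are mixed with test chemicals for 10 min, then NADPH regeneration system drives turnover for 1 h at room temperature. A detection reagent halts the reaction; luminescence after 20 min gives relative activity.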

Assay [12] deals with Nuclear receptor subfamily 1 group I member 2 (Rattus norvegicus) (UniProt Q9R1A7). Kind of assay: Rat pregnane X receptor (rPXR) activation by small molecules, qHTS assay (AID 1346983). Further: nearly all actives have a fitted effect of over 20% in size. As to conditions: rPXR luciferase reporter cells, One-Glo luminescence, 24 h; stronger effect = higher value. The method in brief:
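Luminescent readout (One-Glo luciferase, 30 min room temperature) followed 24 hr compound treatment at 37 C of rPXR cells plated 2,000 per well and preincubated 5hr; qHTS format with compounds delivered in DMSO.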

The target in assay [13] is Nuclear receptor subfamily 1 group I member 2 (Homo sapiens) (UniProt O75469). Kind of assay: Human pregnane X receptor (PXR) activation by small molecules, qHTS assay (AID 1346985). Further: nearly all actives have a fitted effect of over 40% in size. Further: potency means the concentration at half of the fitted maximal effect. Put shortly: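 DPX-2 cells (HepG2 co-transfected with a PXR response element and a CYP3A4-promoter luciferase construct) were seeded at 2,000 per well, rested 5 hr at 37C, then exposed to DMSO-dissolved compounds for 24 hr. Activation was read as luciferase luminescence.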
Sequence of Nuclear receptor subfamily 1 group I member 2 (Homo sapiens) (O75469 whole entry, looked up): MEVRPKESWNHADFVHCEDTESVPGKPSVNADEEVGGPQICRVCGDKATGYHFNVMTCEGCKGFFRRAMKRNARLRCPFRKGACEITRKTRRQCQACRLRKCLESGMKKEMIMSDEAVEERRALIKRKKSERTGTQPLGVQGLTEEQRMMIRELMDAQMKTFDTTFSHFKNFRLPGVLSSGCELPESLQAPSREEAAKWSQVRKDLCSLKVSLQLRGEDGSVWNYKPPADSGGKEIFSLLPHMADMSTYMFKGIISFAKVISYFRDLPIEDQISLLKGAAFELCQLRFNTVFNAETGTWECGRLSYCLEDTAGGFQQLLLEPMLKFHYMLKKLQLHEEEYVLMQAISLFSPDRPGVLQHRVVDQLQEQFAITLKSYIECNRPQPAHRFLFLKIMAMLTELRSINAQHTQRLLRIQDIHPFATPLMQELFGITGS

Assay [14] has the same target. As to the kind of experiment: CYP3A4 induction through human pregnane X receptor (PXR) by small molecules, qHTS assay (AID 1346984). Further: nearly all actives have a fitted effect of over 40% in size. Put shortly: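 Luminescence readout: luciferase signal after One-Glo (30 min, room temperature), following 3 h at 37C with 3uM final Luciferin-IPA P450 substrate. Cells were DPX-2 (HepG2, PXR/CYP3A4-luc co-transfected) dosed for 24 h.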

Assay [15] can be described thus: Caspase-3/7 induction in CHO-K1 cells by small molecules, qHTS assay (AID 1346980). Further: nearly all actives have a fitted effect of over 15% in size. Put shortly: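 Luminescent Caspase-Glo 3/7 read (30min, room temperature) quantified apoptosis induction. Cells were wild-type CHO-K1, treated with compound for 17hr at 37 C and 5% CO2.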
On the % scale 0 is the no-effect control and ±100 the full control effect.

Sequence of Nuclear receptor subfamily 1 group I member 2 (Rattus norvegicus) (Q9R1A7 whole entry, looked up): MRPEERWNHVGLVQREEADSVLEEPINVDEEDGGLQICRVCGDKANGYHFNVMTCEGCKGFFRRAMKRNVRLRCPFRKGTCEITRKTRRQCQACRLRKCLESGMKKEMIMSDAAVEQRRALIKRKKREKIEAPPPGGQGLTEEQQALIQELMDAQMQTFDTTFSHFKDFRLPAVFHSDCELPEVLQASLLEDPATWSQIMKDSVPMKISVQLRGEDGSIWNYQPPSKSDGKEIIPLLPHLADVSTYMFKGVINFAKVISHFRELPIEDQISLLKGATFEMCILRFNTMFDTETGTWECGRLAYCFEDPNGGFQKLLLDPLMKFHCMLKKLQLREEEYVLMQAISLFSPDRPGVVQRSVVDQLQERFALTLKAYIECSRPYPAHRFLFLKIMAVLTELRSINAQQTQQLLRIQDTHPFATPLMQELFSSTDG
Sequence of Cytochrome P450 2C19 (Homo sapiens) (P33261 whole entry, looked up): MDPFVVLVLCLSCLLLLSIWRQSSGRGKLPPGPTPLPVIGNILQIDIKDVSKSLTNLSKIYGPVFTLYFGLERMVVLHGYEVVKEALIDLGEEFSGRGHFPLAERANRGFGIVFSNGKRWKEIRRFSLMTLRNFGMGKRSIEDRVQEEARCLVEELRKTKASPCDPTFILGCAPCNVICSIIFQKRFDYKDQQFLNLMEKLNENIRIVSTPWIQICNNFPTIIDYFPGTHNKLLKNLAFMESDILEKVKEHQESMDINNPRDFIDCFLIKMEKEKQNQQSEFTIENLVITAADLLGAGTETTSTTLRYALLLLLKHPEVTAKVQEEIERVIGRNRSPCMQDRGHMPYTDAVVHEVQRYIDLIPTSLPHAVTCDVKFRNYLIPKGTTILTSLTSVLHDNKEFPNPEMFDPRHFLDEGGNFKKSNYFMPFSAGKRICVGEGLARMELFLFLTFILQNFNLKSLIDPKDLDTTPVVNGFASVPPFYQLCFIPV
Sequence of Voltage-gated inwardly rectifying potassium channel KCNH2 (Homo sapiens) (Q12809 whole entry, looked up): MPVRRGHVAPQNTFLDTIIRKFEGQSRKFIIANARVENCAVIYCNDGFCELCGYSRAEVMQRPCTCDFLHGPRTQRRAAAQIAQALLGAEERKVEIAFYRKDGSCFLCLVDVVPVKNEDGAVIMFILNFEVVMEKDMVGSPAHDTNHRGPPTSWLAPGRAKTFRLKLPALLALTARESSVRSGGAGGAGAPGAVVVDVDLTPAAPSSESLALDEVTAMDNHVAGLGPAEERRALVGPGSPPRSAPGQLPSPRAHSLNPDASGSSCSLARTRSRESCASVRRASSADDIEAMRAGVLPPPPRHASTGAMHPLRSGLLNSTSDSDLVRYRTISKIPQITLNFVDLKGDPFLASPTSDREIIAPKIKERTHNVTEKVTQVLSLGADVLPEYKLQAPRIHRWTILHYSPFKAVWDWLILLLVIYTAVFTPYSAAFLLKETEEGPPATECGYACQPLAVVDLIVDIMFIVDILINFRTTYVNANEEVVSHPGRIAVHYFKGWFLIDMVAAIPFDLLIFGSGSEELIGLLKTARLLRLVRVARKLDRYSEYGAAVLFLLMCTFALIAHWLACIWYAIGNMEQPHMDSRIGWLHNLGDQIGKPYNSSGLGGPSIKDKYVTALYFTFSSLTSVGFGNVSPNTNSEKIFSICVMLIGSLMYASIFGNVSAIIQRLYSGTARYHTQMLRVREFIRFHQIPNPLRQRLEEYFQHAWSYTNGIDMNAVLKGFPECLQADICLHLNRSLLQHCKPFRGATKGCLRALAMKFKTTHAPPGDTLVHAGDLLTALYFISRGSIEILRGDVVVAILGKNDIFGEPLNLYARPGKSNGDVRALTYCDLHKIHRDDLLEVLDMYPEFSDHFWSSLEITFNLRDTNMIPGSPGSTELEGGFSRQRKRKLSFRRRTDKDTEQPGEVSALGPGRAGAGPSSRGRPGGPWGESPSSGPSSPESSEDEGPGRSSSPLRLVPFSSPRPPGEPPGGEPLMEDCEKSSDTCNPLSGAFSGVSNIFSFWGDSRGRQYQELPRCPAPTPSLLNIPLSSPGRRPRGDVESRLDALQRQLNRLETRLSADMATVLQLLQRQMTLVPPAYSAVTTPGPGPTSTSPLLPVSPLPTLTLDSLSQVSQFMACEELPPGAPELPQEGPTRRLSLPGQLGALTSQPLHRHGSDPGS
Sequence of Cytochrome P450 3A4 (Homo sapiens) (P08684 whole entry, looked up): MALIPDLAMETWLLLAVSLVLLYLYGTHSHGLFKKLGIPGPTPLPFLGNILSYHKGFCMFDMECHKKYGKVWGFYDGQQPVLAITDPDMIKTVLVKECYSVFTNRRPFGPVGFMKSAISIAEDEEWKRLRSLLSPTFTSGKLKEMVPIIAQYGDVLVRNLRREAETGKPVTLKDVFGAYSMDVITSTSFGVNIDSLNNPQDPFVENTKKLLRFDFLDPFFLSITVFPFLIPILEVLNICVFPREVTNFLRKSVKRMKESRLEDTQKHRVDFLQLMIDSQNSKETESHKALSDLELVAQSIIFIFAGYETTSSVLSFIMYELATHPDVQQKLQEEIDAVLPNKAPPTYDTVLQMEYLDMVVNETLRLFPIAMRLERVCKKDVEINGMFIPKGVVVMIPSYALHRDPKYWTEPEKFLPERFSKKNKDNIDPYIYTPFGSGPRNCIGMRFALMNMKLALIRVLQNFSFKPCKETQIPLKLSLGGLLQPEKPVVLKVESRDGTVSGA
Sequence of Cytochrome P450 2C9 (Homo sapiens) (P11712 whole entry, looked up): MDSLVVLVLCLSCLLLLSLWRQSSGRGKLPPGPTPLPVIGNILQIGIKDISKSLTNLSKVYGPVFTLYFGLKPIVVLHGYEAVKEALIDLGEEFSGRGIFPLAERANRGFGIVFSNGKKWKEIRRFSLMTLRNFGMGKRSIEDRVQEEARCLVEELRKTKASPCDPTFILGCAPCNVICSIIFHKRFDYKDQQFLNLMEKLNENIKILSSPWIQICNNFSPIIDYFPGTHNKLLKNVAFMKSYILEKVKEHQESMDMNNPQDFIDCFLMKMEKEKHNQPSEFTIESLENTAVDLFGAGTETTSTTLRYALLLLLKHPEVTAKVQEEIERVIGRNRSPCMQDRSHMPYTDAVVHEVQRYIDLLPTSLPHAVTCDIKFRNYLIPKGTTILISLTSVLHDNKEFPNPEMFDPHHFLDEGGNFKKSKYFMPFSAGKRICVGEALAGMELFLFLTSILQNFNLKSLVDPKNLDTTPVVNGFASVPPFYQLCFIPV
Sequence of Cytochrome P450 1A2 (Homo sapiens) (P05177 whole entry, looked up): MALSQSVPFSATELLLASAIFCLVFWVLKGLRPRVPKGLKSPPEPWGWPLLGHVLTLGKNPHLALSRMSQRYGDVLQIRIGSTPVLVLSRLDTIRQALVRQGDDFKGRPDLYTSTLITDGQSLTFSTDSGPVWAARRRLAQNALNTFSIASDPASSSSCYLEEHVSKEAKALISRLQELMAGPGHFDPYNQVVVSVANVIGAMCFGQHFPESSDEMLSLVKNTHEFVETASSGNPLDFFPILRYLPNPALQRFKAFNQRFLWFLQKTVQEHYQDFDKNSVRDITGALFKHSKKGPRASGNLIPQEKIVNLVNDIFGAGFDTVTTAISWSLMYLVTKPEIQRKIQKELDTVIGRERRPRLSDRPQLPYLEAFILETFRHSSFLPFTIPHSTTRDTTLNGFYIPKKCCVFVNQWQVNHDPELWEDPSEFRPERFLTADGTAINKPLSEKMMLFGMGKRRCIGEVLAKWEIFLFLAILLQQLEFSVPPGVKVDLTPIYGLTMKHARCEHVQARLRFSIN

For `OCCc1ccccc1`, the Potency result in assay [1], in assay [2], in assay [3], in assay [4], in [5] and in [6] was “inactive” throughout. In addition, the Potency entry in [7], in assay [8], in assay [9] and in [11] was “inactive” in each case. The compound was called inactive in [10].
For `CCCCOC(=O)CC(CC(=O)OCCCC)(OC(C)=O)C(=O)OCCCC`, the Potency entry in [1], in assay [2], in assay [3], in [4] and in assay [6] was “inactive” throughout. For the same compound, the Potency was 6.68 µM (active) and 12.3 µM (active) and 13.7 µM (active) in assay [5]; 25.1 µM (active) in assay [13]; 2.19 µM (active) and 4.04 µM (active) and 3.56 µM (active) in assay [7]; 2.75 µM (active) and 2.86 µM (active) and 2.52 µM (active) in assay [8]. In addition, the max activation in assay [12] is 0.822% (inactive).
Regarding `Nc1ccn([C@H]2CC[C@@H](CO)O2)c(=O)n1`, the Potency entry in [1], in assay [2], in [3], in [4], in assay [5] and in assay [6] was “inactive” each time. In addition, the Potency result in assay [8], in [9] and in assay [11] was “inactive” in each case. In [7], the Potency is 78.3 µM (active) and inactive. The compound was classed as inactive in assay [10].
As to `CNC[C@H](O)c1cccc(O)c1`, the Potency entry in assay [1], in [2], in [3] and in assay [4] was “inactive” in each case. Also, the max activation in assay [12] was -0.862% (inactive). In addition, the compound was classed as inactive in assay [10].
For the compound `O=C(C1CCCCC1)N1CC(=O)N2CCc3ccccc3C2C1` (stereo not drawn), the Potency result in assay [1], in [2], in assay [3], in assay [4], in [6] and in [8] was “inactive” each time. Besides, the Potency was 30.6 µM (active) in assay [5]; 7.95 µM (active) and 17.8 µM (active) and 9.77 µM (active) in assay [7]; 31.7 µM (active) and 28.3 µM (active) and 17.4 µM (active) in [9]. Moreover, in [10], the call was inactive.
With `CC(C)(Oc1ccc(C2CC2(Cl)Cl)cc1)C(=O)O` (stereo not drawn), the Potency result in assay [1], in assay [2], in [3], in assay [4], in assay [5] and in assay [13] was “inactive” each time. Also, the Potency entry in assay [6], in assay [7], in assay [9] and in assay [11] was “inactive” throughout. Moreover, the max activation in assay [12] is -3.49% (inactive). Besides, the result in assay [14] and in assay [10] was inactive. For the same compound, the Potency in [8] was 30.5 µM (active) and 22.4 µM (active) and 15.5 µM (active).
On to `CCCNC(=O)NS(=O)(=O)c1ccc(Cl)cc1`, for which the Potency entry in assay [1], in [2], in assay [3], in assay [4], in [5] and in [6] was “inactive” each time. In addition, the Potency entry in [7] and in assay [11] was “inactive” throughout. In addition, the Potency was 39.7 µM (active) and 35.6 µM (active) in assay [8]; “inactive and 15.5 µM (active)” in [9]. In addition, the call in assay [10] was inactive.
For `Nc1ccc(O)c(C(=O)O)c1`, the Potency entry in assay [1], in [2], in assay [4], in [5], in assay [9] and in assay [11] was “inactive” throughout. Besides, the Potency was 79 µM (active) and 31.7 µM (active) and inactive in assay [7]; 62.7 µM (active) and 63.3 µM (active) in assay [8]. Further, in [10], the call was inactive.
In the case of `Cn1c(=O)c2[nH]cnc2n(C)c1=O`, the Potency result in [1], in [2], in [3], in assay [4], in [5] and in [6] was “inactive” in each case. In addition, the Potency entry in assay [7], in [9] and in assay [11] was “inactive” in each case.
Take `NC(=O)c1cnccn1`: the Potency result in [1], in assay [2], in assay [3], in [4], in [5] and in assay [7] was “inactive” each time. For the same compound, the Potency result in assay [8], in [9] and in [11] was “inactive” each time. In addition, the Potency in [6] is 19.7 µM (active) and inactive. Also, the compound was classed as inactive in assay [10].
In the case of `O=S(=O)(O)c1ccc2cc(O)ccc2c1`, the Potency result in assay [1], in assay [2], in [3], in [4], in assay [5] and in assay [6] was “inactive” in each case. Also, the Potency result in assay [8] and in [11] was “inactive” throughout. Also, the Potency result in assay [7] was “inactive and 71.6 µM (active) and 79.6 µM (active)”; in assay [9], “inactive and 39.9 µM (active)”. Further, in [10], the result was inactive.
`OC(Cn1cncn1)(Cn1cncn1)c1ccc(F)cc1F`: the Potency entry in assay [1], in assay [3], in [4], in [5], in assay [13] and in [9] was “inactive” in each case. The compound was classed as inactive in [15], in assay [14] and in assay [10]. The max activation in assay [12] was -1.17% (inactive). Also, in assay [6], the Potency was 22.7 µM (active) and inactive.
As for `Cc1ccc(S(=O)(=O)NC(=O)NN2CCCCCC2)cc1`, the Potency result in assay [1], in assay [2], in assay [3] and in [4] was “inactive” in each case. Also, the call in assay [10] was inactive.
With `Cc1ccc(O)cc1`, the Potency entry in assay [2], in [3] and in assay [4] was “inactive” in each case. In assay [10], the compound was called inactive.
With `O=C(O)CCCCCCCC(=O)O`, the Potency entry in assay [1], in [2], in assay [3], in assay [4], in assay [5] and in assay [6] was “inactive” throughout. Further, the Potency result in [7], in assay [9] and in assay [11] was “inactive” in each case. For the same compound, the compound was called inactive in assay [10].
With `O=C(O)/C=C\C(=O)O`, the Potency result in assay [1], in assay [2], in assay [3], in assay [4], in assay [8] and in assay [9] was “inactive” in each case. Also, the Potency entry in assay [11] is “inactive”. Further, the Potency is 25.2 µM (active) and inactive in [6]; 41.3 µM (active) and inactive in assay [7]. Further, the compound was classed as inactive in [10].
On to `Cc1cn([C@H]2C[C@H](N=[N+]=[N-])[C@@H](CO)O2)c(=O)[nH]c1=O`, for which the Potency in assay [1] is 70.8 µM (active) and inactive; in assay [3] it was 15.8 µM (active) and inactive; in assay [7], 41.1 µM (active) and 39.9 µM (active) and inactive; in assay [8] it was 63.3 µM (active) and inactive. In addition, the Potency result in assay [2], in [4], in assay [5], in assay [13], in assay [6] and in assay [9] was “inactive” each time. For the same compound, in assay [11], the Potency entry was “inactive”. In addition, the max activation in assay [12] is -3.59% (inactive). Besides, the result in [14] and in assay [10] was inactive.
As to `CC(=O)Nc1nnc(S(N)(=O)=O)s1`, the Potency entry in [1], in [2], in [3], in assay [4], in [5] and in assay [6] was “inactive” throughout. The Potency result in assay [7], in assay [8], in assay [9] and in assay [11] was “inactive” each time. Also, the call in assay [10] was inactive.
